The experiment concerns Plasmodium falciparum NF54 gametocytes. Put plainly: viability index relative to DMSO control (fraction); higher = less gametocyte killing. The settings on record: 12.5 µM, incubation time: 72 h. An outline of the steps:
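The viability index expresses each well's gametocyte particle count relative to the plate mean of solvent-only wells. Stage I–V P. falciparum NF54 gametocytes (0.50% gametocytemia, 1.25% hematocrit, 40 µl of serum-containing medium) were exposed to compound at 12.5 µM for 72 hr at 37°C under low oxygen in 384-well plates. They were stained for 20 min with 5 µl of 5 µM MitoTracker Red CMXRos, and 5 µl was then transferred into 40 µl of 500 nM dye in serum-free medium for imaging of three fields 30 min later.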

Where [1] appears, read: gametocyte stage: Stage I viability index.
[2] abbreviates: gametocyte stage: Stage II viability index.
The mark [3] stands for this setting: gametocyte stage: Stage III viability index.
Setting [4] is: gametocyte stage: Stage IV viability index.
[5] abbreviates: gametocyte stage: Stage V viability index.

We go through 25 compounds from the supplement of paper PMC4723716.

In the case of `CCOC(=O)C1=C(C)N=c2sc(=Cc3ccccc3O)c(=O)n2C1c1ccc(OC)c2ccccc12` (stereo not given), the viability index was determined as 0.0358 under setting [1]; 0.06 under setting [2]; 0.197 under setting [3]; 0.468 under setting [4]; 0.481 under setting [5].

Take `Cc1cc(C)c2nc(N3CCC(C(=O)NCCCN4CCC(N5CCCCC5)CC4)CC3)sc2c1`: the viability index reads like this: under setting [1], 0.0166; under setting [2], 0.204; under setting [3], 0.455; under setting [4], 0.477; under setting [5], 0.352.

Consider `CC(C)(C)c1ccc(C2CC3=Nc4ccccc4N(C(=O)c4ccccc4Cl)C(c4ccc(F)cc4)C3=C(O)C2)cc1` (stereo not given), for which the viability index by setting is: under setting [1], 0.278; under setting [2], 0.223; under setting [3], 0.472; under setting [4], 0.503; under setting [5], 0.429.

With `CC1CCN(Cc2c(O)ccc3cc(-c4nc5ccccc5s4)c(=O)oc23)CC1`, the viability index under setting [1] amounted to 0.706; the viability index under setting [2] was 0.705; the viability index under setting [3] was determined as 0.925; the viability index under setting [4] turned out to be 0.864; the viability index under setting [5] was determined as 1.

Turning to `CCOc1cc(Cl)c(C(C)NC(=O)c2cccc(OC)c2)cc1OCC` (stereo not given), the viability index runs as follows: under setting [1], 0.0343; under setting [2], 0.121; under setting [3], 0.143; under setting [4], 0.298; under setting [5], 0.231.

Compound `COc1ccc(C)c2sc(N(Cc3cccnc3)C(=O)c3ccc(C#N)cc3)nc12` gave a viability index under setting [1] of 0.441; a viability index under setting [2] of 0.704; a viability index under setting [3] of 0.95; a viability index under setting [4] of 0.794; a viability index under setting [5] of 1.01.

Take `O=C1c2ccc3c4c(ccc(c24)C(=O)N1CCCCO)C(=O)N(CCCCO)C3=O`: the viability index runs as follows: under setting [1], 0.364; under setting [2], 0.261; under setting [3], 0.204; under setting [4], 0.168; under setting [5], 0.182.

Regarding `O=C1c2ccccc2C2=Nc3ccccc3SC(c3cccc(F)c3)C12` (stereo not given), the viability index turned out to be 0.857 under setting [1]; 0.869 under setting [2]; 0.868 under setting [3]; 0.75 under setting [4]; 0.844 under setting [5].

For `COc1ccc(-c2nonc2NC(=O)c2cccc(C)c2)cc1OC`, the viability index by setting is: under setting [1], 0.62; under setting [2], 0.55; under setting [3], 0.571; under setting [4], 0.769; under setting [5], 0.571.

Consider `Cc1ccc(F)cc1NC(=O)c1cc(Cl)ccc1Nc1ccccc1`, for which the viability index under setting [1] stood at 0.441; the viability index under setting [2] is 0.395; the viability index under setting [3] was found to be 0.332; the viability index under setting [4] came to 0.522; the viability index under setting [5] amounted to 0.753.

Consider `Oc1c(C(Nc2ccccn2)c2cccc(Oc3ccccc3)c2)ccc2cccnc12` (stereo not given), for which the viability index reads like this: under setting [1], 1.06; under setting [2], 0.975; under setting [3], 1.04; under setting [4], 0.994; under setting [5], 0.675.

`CCOC(=O)C1CCN(C(=O)CN2C(=O)c3ccccc3C2c2c[nH]c3ccccc23)CC1` (stereo not given) gave a viability index under setting [1] of 1.39; a viability index under setting [2] of 0.924; a viability index under setting [3] of 1.14; a viability index under setting [4] of 1.13; a viability index under setting [5] of 1.18.

As for `CCN(CC)CCNc1ncnc2c1[nH]c1ccc(Br)cc12`, the viability index under setting [1] is 0.0398; the viability index under setting [2] was found to be 0.36; the viability index under setting [3] was found to be 0.635; the viability index under setting [4] worked out at 0.641; the viability index under setting [5] is 0.396.

In turn, `CCOc1ccc(C2N(C)c3ccccc3N2C)cc1` returned a viability index under setting [1] of 0.996; a viability index under setting [2] of 1.03; a viability index under setting [3] of 1.08; a viability index under setting [4] of 0.985; a viability index under setting [5] of 0.901.

For `O=C(Nc1ccc(Br)cc1)Nc1cccc(Cl)c1`, the viability index is, setting by setting: under setting [1], 0.341; under setting [2], 0.542; under setting [3], 0.816; under setting [4], 0.936; under setting [5], 0.451.

As to `O=C(Nc1ccc(Cl)c(Cl)c1)Nc1ccc(Cl)c(Cl)c1`, the viability index was determined as 0.0437 under setting [1]; 0.0241 under setting [2]; 0.0353 under setting [3]; 0.0918 under setting [4]; 0.104 under setting [5].

`C[n+]1c2ccccc2nc2ccc(NCCO)cc21`: the viability index reads like this: under setting [1], 0.0398; under setting [2], 0.302; under setting [3], 0.595; under setting [4], 0.824; under setting [5], 1.03.

In the case of `Oc1ccccc1CN1CCN(C(c2ccccc2)c2ccccc2)CC1`, the viability index is 0.0221 under setting [1]; 0.102 under setting [2]; 0.437 under setting [3]; 0.535 under setting [4]; 0.615 under setting [5].

For `OC(CNC1CCCCC1)Cn1c2ccccc2c2ccccc21` (stereo not given), the viability index turned out to be 0.0354 under setting [1]; 0.0493 under setting [2]; 0.178 under setting [3]; 0.277 under setting [4]; 0.198 under setting [5].

The compound `CCOc1cc(Cl)c(C(C)NC(=O)c2ccccc2)cc1OCC` (stereo not given) came in with a viability index under setting [1] of 0.728; a viability index under setting [2] of 0.781; a viability index under setting [3] of 0.819; a viability index under setting [4] of 1.03; a viability index under setting [5] of 0.901.

For the compound `c1ccc(Cn2c(N=Nc3c(Nc4ccccc4)ccc4ccccc34)nc3ccccc32)cc1`, the viability index under setting [1] came to 0.00884; the viability index under setting [2] is 0.0106; the viability index under setting [3] is 0.058; the viability index under setting [4] amounted to 0.149; the viability index under setting [5] is 0.209.

As to `CN(C)c1ccc(C(O)(c2ccc(N(C)C)cc2)c2ccc(N(C)C)cc2)cc1`, the viability index worked out at 0.157 under setting [1]; 0.0203 under setting [2]; 0.0948 under setting [3]; 0.0608 under setting [4]; 0.11 under setting [5].

For the compound `Cc1cc(Nc2ccc3ccccc3c2)n2ncnc2n1`, the viability index stood at 0.567 under setting [1]; 0.521 under setting [2]; 0.755 under setting [3]; 0.79 under setting [4]; 0.626 under setting [5].

`CCN(CC)CCNc1ccnc2cc3ccccc3cc12`: the viability index is, setting by setting: under setting [1], 0.0323; under setting [2], 0.0591; under setting [3], 0.106; under setting [4], 0.0475; under setting [5], 0.039.

For `OC(Cn1nnc2ccccc21)Cn1c2ccc(Br)cc2c2cc(Br)ccc21` (stereo not given), the viability index reads like this: under setting [1], 0.634; under setting [2], 0.684; under setting [3], 1.04; under setting [4], 0.972; under setting [5], 1.21.
